The nature of test [1]: STM_H9_OrnithineISnorm_perc: Stemina devTOX quickPredict H9 human embryonic stem cell (hESC)-based Assay for Ornithine (ORN) Metabolite Biomarker, Normalized (AID 2283712).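 Also: ornithine released into spent medium during last day measured by mass spectrometry.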 The method, boiled down: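 UPLC-HRMS readout: endogenous ornithine EIC area / 13C-ORN internal standard, then % of 0.1% DMSO median. H9 hESCs (pluripotent), 72h exposure, re-dosed with fresh media q24h; last 24-h spent media, deproteinized in 40% acetonitrile.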

Test [2] is described as follows: STM_H9_CystineISnorm_perc: Stemina devTOX quickPredict H9 human embryonic stem cell (hESC)-based Assay for Cystine (CYSS) Metabolite Biomarker, Normalized (AID 2283713). The method, boiled down:
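UPLC-HRMS read-out: endogenous cystine peak area in spent medium, normalized to isotope-labeled internal standard and to median of 0.1% DMSO controls. Pluripotent H9 cells, 72h exposure, daily medium/compound replenishment; medium from last 24h sampled.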

Test [3] in a line: STM_H9_OrnCyssISnorm_ratio: Stemina devTOX quickPredict H9 human embryonic stem cell (hESC)-based Assay for Ornithine (ORN):Cystine (CYSS) Ratio (AID 2283714; active = hit-call score of the fitted dose curve at least 0.9, where 1 is the maximum). The method, boiled down:
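UPLC-HRMS of spent media: ORN/CYSS ratio of internal-standard-normalized percentages, DMSO (0.1%) baseline. Pluripotent H9 hESCs, 72h exposure, daily re-dosing with fresh media; last 24h media collected.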

Test [4] is described as follows: Tanguay_ZF_120hpf_ActivityScore_legacy: (Legacy) Oregon State University Tanguay Lab 120 Hour Post-fertilization zebrafish Assay Score for Activity (AID 2283742; active = hit-call score of the fitted dose curve at least 0.9, where 1 is the maximum;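 as to AC50: dechorionated Tropical 5D wild-type zebrafish embryos held singly per well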). The method, boiled down:
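Dechorionated 5D embryos, one per well, static exposure 6–120 hpf, 28C, sealed and dark; final DMSO 0.64% (vol/vol). Brightfield binary scoring of mortality plus 18 endpoints; gain-of-signal fit versus DMSO baseline.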

A short description of test [5]: CEETOX_H295R_MTT_cell_viability: Viability Assessment in the CeeTox HT-H295R MTT Assay (AID 2283718).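 As to AC50: curve fitted both ways so AC50 may mark viability loss or gain.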 The method, boiled down:
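Human H295R adrenal cells, prestimulated 48 h with 10 uM forskolin, were exposed 48 h to chemicals in 0.1% DMSO. Viability was measured in the same wells by MTT (0.5 mg/ml, 4 h, 37 C), absorbance 570/650 nm, as percent of controls.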

Test [6] can be described thus: ArunA_CellTiter_hNC: Viability Assessment in the ArunA Biomedical's Oris Neural Crest (hNC) Cell Migration Assay (AID 2283752; active = hit-call score of the fitted dose curve at least 0.9, where 1 is the maximum). The method, boiled down:
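hNC cells (H9 ESC-derived), 60,000/well, Matrigel, LIF + bFGF medium; 16 h 37C attachment; 72 h compound in test medium; CellTiter Aqueous One read-out; loss-of-signal vs DMSO baseline.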

Test [7] in a line: ArunA_Migration_hNP: ArunA Biomedical's Oris Neuroprogenitor (hNP) Cell Migration Assay (AID 2283754; active = hit-call score of the fitted dose curve at least 0.9, where 1 is the maximum). The method, boiled down:
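Readout is calcein-AM fluorescence (ex494/em517) of cells migrating into the detection zone, relative to DMSO. hNP1 cells (H9-derived) grown on Matrigel behind stoppers 16 h, then stoppers pulled and chemical applied 72 h; cytochalasin D as control.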

Test [8] is described as follows: ArunA_Migration_hNC: ArunA Biomedical's Oris Neural Crest (hNC) Cell Migration Assay (AID 2283755; active = hit-call score of the fitted dose curve at least 0.9, where 1 is the maximum). The method, boiled down: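 Calcein-AM fluorescence (ex494 nm/em 517 nm) in the stopper-defined detection zone quantifies migration of hNC cells after 72 h chemical exposure; 60,000 cells/well plated on Matrigel with LIF and bFGF, 16 h pre-incubation. DMSO baseline.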

Results filed as inconclusive are left out. Active and inactive are the calls of the source. The calls were made as follows, unless noted: active = hit-call score of the fitted dose curve at least 0.9, where 1 is the maximum; inactive = score below 0.9.

For the molecule `O=C(O)C(Cl)Cl`, the outcome in test [1], in test [2], in test [3] and in test [4] was inactive.
Turning to `CCOc1ccc(C(C)(C)COCc2cccc(Oc3ccccc3)c2)cc1`, the result in test [5] and in test [4] was inactive.
As to `Cc1ccc(N)cc1N`, the AC50 – broadly, the concentration at which the activity in the assay is half-maximal – in test [1] is 89.7 µM (active); in test [3], 65.8 µM (active); in test [4], 0.00921 µM (active); in test [8], 55.6 µM (active). Further, the outcome in test [2], in test [5], in test [6] and in test [7] was inactive.
`CCOP(=S)(OCC)SCS(=O)(=O)CC`: the outcome in test [5] was inactive.
Same read-out and setting: as for `ClC(Cl)=C(c1ccc(Cl)cc1)c1ccccc1Cl`, the entry is “inactive”.
For `CCOC(=O)c1ccccc1C(=O)OCC`, the result in test [1], in test [2], in test [5] and in test [4] was inactive.
With `CCOP(=S)(NC(C)C)Oc1ccccc1C(=O)OC(C)C` (stereo not drawn), the molecule was called inactive in test [5].
With `O=S1(=O)OCC2C(CO1)C1(Cl)C(Cl)=C(Cl)C2(Cl)C1(Cl)Cl` (stereo not drawn), the molecule was classed as inactive in test [5].
In the case of `c1ccc(OP(Oc2ccccc2)Oc2ccccc2)cc1`, the outcome in test [5] and in test [4] was inactive.
Turning to `COCCOCCO`, the outcome in test [1], in test [2], in test [3] and in test [4] was inactive.
In the case of `Nc1ccc2ccccc2c1`, the outcome in test [1], in test [2] and in test [3] was inactive. In addition, the AC50 was 23.9 µM (active) in test [5] and 36.8 µM (active) in test [4].

(Values after PubChem BioAssay (EPA / NIEHS).)
